# Measurements reported in PubChem BioAssay (NCATS).
# Assay: High-throughput drug toxicity screening in the BPDCN cell line Gen2.2 (AID 1224824)
# Details: Gen2.2 BPDCN cells; at 45.8 µM (top of the series) unless noted
# From the text: Blastic plasmacytoid dendritic cell neoplasm (BPDCN) is a rare, aggressive and largely incurable hematologic malignancy originating from plasmacytoid dendritic cells (pDCs). Although an initial response to chemotherapy is common, BPDCN prognosis is extremely poor and most patients relapse with drug-resistant disease leading to a median overall survival of ~1 year after diagnosis. To explore novel potential therapeutic strategies in BPDCN, we performed a high-throughput drug toxicity screening in BPDCN cell liens, using of a library of 1,912 small molecules, enriched for compounds that are either approved or in early stages of development for cancer therapy.
# A total of 500 exponentially growing Gen2.2 cells were seeded per well in 5 uL of media (RPMI + Glutamine, without phenol red plus10% FBS and 1X Pen/Strep) into 1536-well solid white high base tissue culture treated Greiner One Bio Plates (789173-F), using a multidrop combi dispenser and a small sterile cassette. Compounds and controls totaling 23nL per well (negative control DMSO and positive control 9.2 uM Bortezomib-final) were immediately added to the plates using a 1536 head pin tool from Kalypsys. The plates were then covered with stainless steel gasket lids from Kalypsys and incubated for 48 hours at 37C under 95% relative humidity with 5% CO2. After 48 hours, the plates were removed and allowed to reach room temperature before 3 uL of Cell Titer Glo reagent (Promega) were added using an Aurora Flying Reagent Dispenser Bioraptor. The plates were then spun at 1000 rpms to remove bubbles and incubated for 15 minutes at room temperature before reading on a ViewLux using a luminescent filter with a 10 second exposure. The relative luciferase units were used to calculated percent activity using DMSO as 100% and Bortezomib as 0%.
row,SMILES,"cell viability, % of control (lower = more cytotoxic)"
1,O=C(O)[C@H]1O[C@H](Oc2cc3oc(-c4ccccc4)cc(=O)c3c(O)c2O)[C@H](O)[C@@H](O)[C@H]1O,46.5%
2,NS(=O)(=O)c1ccc(NC2=CC(=O)c3ccccc3C2=O)cc1,162%
3,NC1CCC(Nc2nc(Nc3ccc(C(=O)N4CCCCC4)cc3)c3ncn(-c4cccc(F)c4)c3n2)CC1 (stereo not given),208%
4,CC(C)OC(=O)C(C)(C)Oc1ccc(C(=O)c2ccc(Cl)cc2)cc1,250%
5,Nc1ncnc2c1ncn2[C@@H]1O[C@H](CO)C[C@@H]1O,96.4%
6,C[C@H](NC(=O)C(=O)Nc1ccccc1C(C)(C)C)C(=O)N[C@@H](CC(=O)O)C(=O)COc1c(F)c(F)cc(F)c1F,200%
7,CN[C@@H](C)C(=O)N[C@H]1CN(C(=O)CC(C)C)CC[C@H]2CC[C@@H](C(=O)NC(c3ccccc3)c3ccccc3)N2C1=O,19.5%
8,Clc1ccc(CCC(Cn2ccnc2)Sc2c(Cl)cccc2Cl)cc1 (stereo not given),177%
9,CN(C)C1CCN(C(=O)c2ccc(NC(=O)Nc3nc(N4CCOCC4)nc(N4CCOCC4)n3)cc2)CC1,6.71%
10,O=c1[nH]cnc2c1ncn2[C@H]1CC[C@@H](CO)O1,93.2%
11,CN(C)CCC=C1c2ccccc2COc2ccc(CC(=O)O)cc21,162%
12,CC1CCC(C(=O)N(c2cc(C#CC(C)(C)C)sc2C(=O)O)C2CCC(O)CC2)CC1 (stereo not given),50.9%
13,COC(=O)C1=CO[C@@H](O)[C@@H]2C(CO)=CC[C@@H]12,17.3%
14,CC(=O)OC1C(C)OC(Oc2c(-c3ccc(O)cc3)oc3cc(O)cc(O)c3c2=O)C(O)C1OC(C)=O (stereo not given),5.65%
15,COc1cc2ncnc(Nc3ccc(F)c(Cl)c3)c2cc1OCCCN1CCOCC1,14.5% [at 92.2 µM]
16,CCOC1OC(=O)C[C@H]1NC(=O)[C@@H]1CCCN1C(=O)[C@@H](NC(=O)c1ccc(N)c(Cl)c1)C(C)(C)C (stereo not given in full),49.8%
17,CC(C)(C)C(=O)Oc1ccc2c(c1)nc(NC(=O)c1cccc([N+](=O)[O-])c1)n2CCCO,190%
18,Cc1c(O)cccc1C(=O)N[C@@H](CSc1ccccc1)[C@H](O)CN1C[C@H]2CCCC[C@@H]2C[C@@H]1C(=O)NC(C)(C)C,66.8%
19,Cc1ccc(Nc2cc(-c3cccc(N4C(=O)c5ccccc5C4=O)c3)ncn2)cc1NS(C)(=O)=O,52.3%
20,COc1ccc(Cc2nccc3cc(OC)c(OC)cc23)cc1OC,47.4%

row,SMILES,"cell viability, % of control (lower = more cytotoxic)"
1,O=C1NC(=O)C(=Cc2cccc(C(F)(F)F)c2)S1,128%
2,O=C(O)CCC1CCC(c2cc(F)ccc2F)(S(=O)(=O)c2ccc(Cl)cc2)CC1 (stereo not given),8.09%
3,COc1ccc2c(Oc3ccc(NC(=O)c4c(C)n(CC(C)(C)O)n(-c5ccccc5)c4=O)cc3F)ccnc2c1,16.8%
4,CC[C@H]1OC(=O)[C@H](C)C(=O)[C@H](C)[C@@H](O[C@H]2O[C@H](C)C[C@H](N(C)C)[C@@H]2O)[C@](C)(OC)C[C@@H](C)C(=O)[C@H](C)[C@H]2N(CCCCn3cnc(-c4cccnc4)c3)C(=O)O[C@]12C,122%
5,CC(C)C(=O)Oc1ccc(CO)cc1[C@H](CCN(C(C)C)C(C)C)c1ccccc1,126%
6,CC(C)(Cc1ccc2ccccc2c1)NC[C@@H](O)COc1cccc(Cl)c1C#N,123%
7,Cn1c(N2CCCCS2(=O)=O)nc(C(=O)NCc2ccc(F)cc2)c(O)c1=O,60.2%
8,CN(C[C@@H]1COCCO1)S(=O)(=O)Nc1ccc2ccc3ncc(-c4cnn(C)c4)cc3c(=O)c2c1,12.9%
9,O=C1c2ccccc2-[n+]2ccc3c([nH]c4ccccc43)c21,5.04%
10,C[C@@H]1CCN(C(=O)CC#N)C[C@H]1N(C)c1ncnc2[nH]ccc12,52.4%
11,O=C(Nc1ccccc1Br)N[C@@H]1CCN(c2ccc(C(F)(F)F)cn2)C1,266%
12,NC(CO)(CO)CCc1ccc(Sc2cccc(OCc3ccccc3)c2)cc1Cl,7.64%
13,CC(=O)O[C@]1(C(C)=O)CC[C@@H]2[C@@H]3C[C@H](C)C4=CC(=O)CC[C@]4(C)[C@H]3CC[C@@]21C,75.1%
14,CC(=Cc1ccccc1)C=C1SC(=S)N(CC(=O)O)C1=O,124%
15,CCOC(CN1C(=O)[C@](CC(=O)Nc2ccc(C)cc2)(NC(=O)Nc2ccc(C)cc2)c2ccccc21)OCC,45.2%
16,Nc1ncnc2c1nc(Cl)n2[C@@H]1O[C@H](CO)[C@@H](O)[C@@H]1O,6.19%
17,COc1cccc(-c2cc(=O)c3ccccc3o2)c1N,45.3%
18,CC(C)OC(=O)CCCC=CC[C@@H]1[C@H](C=C[C@@H](O)COc2cccc(C(F)(F)F)c2)[C@H](O)C[C@@H]1O,286%
19,CCOc1ccc(Nc2nc(-c3c(C)nc4ccccn34)cs2)cc1,11%
20,CO[C@H]1C=CC=C(C)C(=O)NC2=CC(=O)C(NCCN(C)C)=C(C[C@@H](C)C[C@H](OC)[C@@H](O)[C@@H](C)C=C(C)[C@@H]1OC(N)=O)C2=O,4.49%
